Compound activity (PubChem)
The list is not random: actives were taken first. Their share in the collection is about 2.4%.
Pol kappa inh = DNA polymerase kappa (human) inhibition. purified Pol kappa, fluorescent DNA synthesis assay, 10 min. 400,000 tested, 0.53% active. Q9UBT6. Potency, µM (doses to about 107 µM), most hits filed as inhibitors
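50 nM final substrate added after 15 min RT preincubation of 10 nM Pol kappa with compound; fluorescence read at 0 and 10 min.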
POLB inh = inhibitors of human DNA polymerase beta | P06746 | Pol beta primer extension/strand displacement, fluorescence kinetic | Potency, µM (highest dose often 114 µM), actives largely listed as inhibitors | 340,000 tested, 1.3% active
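Pol beta (10 nM) and compounds were preincubated 15 min at room temperature, then 50 nM substrate (final) started primer extension/strand displacement. Reads were taken at 0 and 10 min; concentration-response data were fitted to a four-parameter Hill equation.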
L3MBTL1 block = blocks human L3MBTL1 | AlphaScreen L3MBTL1–H3K9me1 peptide binding | Potency, µM (highest dose often 57.1 µM), usual class: inhibitors | Q9Y468 | 230,000 tested, 0.66% active; further: nearly all actives have a fitted effect of over 60% in size
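Read-out is AlphaScreen signal from streptavidin donor and nickel chelate acceptor beads (10 ug/mL final each) bridging L3MBTL1 (50 nM) and biotinylated K9-monomethylated H3(1-15) peptide (75 nM), after 30 min compound exposure at room temperature.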
POLH inh = blocks human DNA polymerase eta activity | Potency, µM (doses to about 114 µM), most hits filed as inhibitors | recombinant Pol eta, fluorescent DNA replication assay | 390,000 tested, 1.2% active | Q9Y253
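Pol eta at 10 nM preincubated with compounds 15 min at room temperature; reaction started with fluorescent substrate (50 nM final) and read kinetically at 0 and 10 min.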
Pol iota inh = inhibitors of human DNA polymerase iota. Q9UNA4. Pol iota fluorescent replication assay, 10 min. Potency, µM (titrated, usually from 115 µM), actives largely listed as inhibitors. 390,000 tested, 1% active
Target sequence (Q9UNA4 whole entry, looked up): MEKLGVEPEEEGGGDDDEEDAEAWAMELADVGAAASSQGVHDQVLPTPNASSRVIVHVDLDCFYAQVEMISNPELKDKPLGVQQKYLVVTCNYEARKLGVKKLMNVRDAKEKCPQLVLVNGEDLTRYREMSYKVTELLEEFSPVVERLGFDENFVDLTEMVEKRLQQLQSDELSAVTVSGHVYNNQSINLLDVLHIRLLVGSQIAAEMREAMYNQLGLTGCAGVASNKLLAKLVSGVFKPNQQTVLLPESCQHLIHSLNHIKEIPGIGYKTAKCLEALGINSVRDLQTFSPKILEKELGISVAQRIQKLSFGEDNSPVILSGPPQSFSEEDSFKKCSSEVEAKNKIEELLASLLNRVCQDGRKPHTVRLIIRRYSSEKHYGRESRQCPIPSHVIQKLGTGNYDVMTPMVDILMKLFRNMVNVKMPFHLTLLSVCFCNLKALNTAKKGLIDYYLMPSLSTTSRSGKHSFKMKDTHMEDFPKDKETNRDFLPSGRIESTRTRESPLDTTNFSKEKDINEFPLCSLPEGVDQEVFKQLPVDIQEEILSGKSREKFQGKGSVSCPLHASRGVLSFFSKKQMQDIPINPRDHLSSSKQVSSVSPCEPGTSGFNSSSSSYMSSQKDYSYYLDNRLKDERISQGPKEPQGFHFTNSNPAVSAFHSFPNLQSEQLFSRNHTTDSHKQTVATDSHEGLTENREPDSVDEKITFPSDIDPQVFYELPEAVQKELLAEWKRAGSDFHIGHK
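Pol iota at 10 nM preincubated 15 min with compounds at room temperature; reaction started with fluorescent substrate, 50 nM final. Fluorescence read kinetically at 0 and 10 min; buffer-only wells as negative control.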
A number is an active result; [ ] = another dose, or the depositor's remark. The call rests on the fitted dose curve; in most records, active means well fitted curve in the direction sought with a large enough effect; inconclusive means small, poorly fitted or top-dose-only effect, or another doubt; inactive means no such curve, though single readings can be large; an effect the other way counts as inactive or inconclusive.

How did CCn1c(/C=C/c2ccc(O)cc2)nc2ccccc2c1=O do in these assays?
Pol kappa inh: inactive; POLB inh: inactive; L3MBTL1 block: inactive; POLH inh: inactive; Pol iota inh: inactive

How did CC(=O)[C@@H]1[C@@H]2C(=O)N(Cc3ccccc3)C(=O)[C@@H]2C2c3ccccc3C=CN21 (some centres not stated) do in these assays?
Pol kappa inh: inactive; POLB inh: inactive; L3MBTL1 block: inactive; POLH inh: inconclusive; Pol iota inh: inconclusive

What do the screens show for `COc1ccccc1-c1cc(=O)c2cc(O)ccc2o1`?
Pol kappa inh: inactive[19.4 µM]

How did COCCn1c(=S)[nH]c2cc(C(=O)NC3CCCC(C)C3C)ccc2c1=O (configuration not stated) do in these assays?
POLH inh: inactive

What do the screens show for `Cc1ccc(C(=O)NNC(=O)c2ccc3ccccc3c2)cc1`?
Pol kappa inh: inactive; POLH inh: inactive; Pol iota inh: inactive

What do the screens show for `Oc1ccc(/C=N/NC(=S)Nc2cccnc2)c(O)c1`?
Pol kappa inh: inactive; POLB inh: inactive; L3MBTL1 block: 8.91µM; POLH inh: inactive; Pol iota inh: inactive

How did O=C(O)/C=C/c1ccc(S(=O)(=O)Nc2cccnc2)cc1 do in these assays?
Pol kappa inh: inactive; POLB inh: inactive; L3MBTL1 block: inactive; POLH inh: inactive; Pol iota inh: inactive

How did CCc1ccccc1NC(=O)C1CCN(C2=NS(=O)(=O)C(c3ccc(C)c(C)c3)=C2C)CC1 do in these assays?
Pol kappa inh: inactive; POLB inh: 13µM; Pol iota inh: inactive

What do the screens show for `Cc1ccc(/C=c2/sc3n(c2=O)CCCN=3)o1`?
Pol kappa inh: inactive; POLB inh: inconclusive; L3MBTL1 block: inactive; POLH inh: inactive; Pol iota inh: inactive

How did Nc1c2c(=O)[nH]c(O)cc2nn1-c1ccccc1 do in these assays?
Pol kappa inh: inconclusive; POLH inh: 50µM; Pol iota inh: 8.9µM

What do the screens show for `S=c1[nH]nc(-c2ccccc2)n1/N=C/C=C/c1ccco1`?
Pol kappa inh: inactive; POLB inh: 45µM; L3MBTL1 block: inconclusive; POLH inh: inactive; Pol iota inh: inactive

How did CC(=O)Nc1ccc(S(=O)(=O)Nc2nc3nc(-c4ccccc4)cc(-c4ccccc4)n3n2)cc1 do in these assays?
Pol kappa inh: 79µM; POLB inh: inactive; POLH inh: inactive; Pol iota inh: inconclusive

How did COc1ccccc1NC(=O)N1c2ccccc2Sc2ccccc21 do in these assays?
Pol kappa inh: inactive; POLB inh: inactive; POLH inh: inactive; Pol iota inh: inactive

What do the screens show for `Cc1cccc(N2CCN(C(=O)CSc3ccsc3[N+](=O)[O-])CC2C)c1` (configuration not stated)?
Pol kappa inh: inconclusive; POLB inh: inconclusive; L3MBTL1 block: 31.6µM; POLH inh: inconclusive; Pol iota inh: inactive

Results for CC[N+](C)(C)c1ccc(/C=C/c2ccnc3ccccc23)cc1 ?
Pol kappa inh: inconclusive; Pol iota inh: 79µM

Results for C=CCOc1c(OC)cc(/C=N/Nc2cccc(C(=O)O)c2)c(Br)c1Br ?
Pol kappa inh: inconclusive; POLB inh: 50µM; L3MBTL1 block: inconclusive; POLH inh: inconclusive; Pol iota inh: inactive

What do the screens show for `O=c1cc(COc2ncnc3ccccc23)nc2sccn12`?
Pol kappa inh: inactive; POLB inh: inconclusive; L3MBTL1 block: inconclusive; POLH inh: inactive; Pol iota inh: 28µM

Results for CCCNC1=C(N(C(C)=O)c2cccc(F)c2)C(=O)c2ccccc2C1=O ?
Pol kappa inh: inactive; POLB inh: inactive; L3MBTL1 block: inactive; POLH inh: inactive; Pol iota inh: 79.4µM
